Source: the supplement of paper PMC11738630

Tested on: Salmonella enterica serovar Typhimurium 14028s
Test: approximate change in surviving CFU after surface colonization relative to water-only control (log10 CFU/mL change); higher = more surviving bacteria (less inhibition of surface colonization)
Settings: not stated (Biolog proprietary concentration), surface: plastic 96-well plate, 20-24 h at 25 °C

N#C[C@H](O[C@@H]1O[C@H](CO[C@@H]2O[C@H](CO)[C@@H](O)[C@H](O)[C@H]2O)[C@@H](O)[C@H](O)[C@H]1O)c1ccccc1 [Amygdalin]
approximate change in surviving CFU (log10) (Biolog plate: PM2, Biolog well: B4): 0.966

OC[C@@H](O)[C@@H](O[C@@H]1O[C@H](CO)[C@H](O)[C@H](O)[C@H]1O)[C@H](O)[C@@H](O)CO [Lactitol]
approximate change in surviving CFU (log10) (Biolog plate: PM2, Biolog well: C3): 1.05

OC[C@@H](O)[C@@H](O[C@H]1O[C@H](CO)[C@@H](O)[C@H](O)[C@H]1O)[C@H](O)[C@@H](O)CO [Maltitol]
approximate change in surviving CFU (log10) (Biolog plate: PM2, Biolog well: C5): 1.37

CO[C@H]1O[C@H](CO)[C@@H](O)[C@H](O)[C@H]1O [a-Methyl-D-Glucoside]
approximate change in surviving CFU (log10) (Biolog plate: PM2, Biolog well: C6): 1.2

CCCCCCCCCC(=O)O [Capric Acid]
approximate change in surviving CFU (log10) (Biolog plate: PM2, Biolog well: E1): -0.88

CCCCCC(=O)O [Caproic Acid]
approximate change in surviving CFU (log10) (Biolog plate: PM2, Biolog well: E2): -0.859

O=C(O)c1ccccc1O [2-Hydroxy Benzoic Acid (Salicylic Acid)]
approximate change in surviving CFU (log10) (Biolog plate: PM2, Biolog well: E6): -1.72

O=C(CO)[C@@H](O)[C@H](O)[C@@H](O)C(=O)O [5-Keto-D-Gluconic Acid]
approximate change in surviving CFU (log10) (Biolog plate: PM2, Biolog well: E12): 0.708

COC(=O)[C@@H](C)O [D-Lactic Acid Methyl Ester]
approximate change in surviving CFU (log10) (Biolog plate: PM2, Biolog well: F1): -0.15

O=C(O)[C@]1(O)C[C@@H](O)[C@@H](O)[C@H](O)C1 [Quinic Acid]
approximate change in surviving CFU (log10) (Biolog plate: PM2, Biolog well: F6): 1.09

CC(=O)C(C)=O [2,3-Butanedione]
approximate change in surviving CFU (log10) (Biolog plate: PM2, Biolog well: H11): -1.61

O=[N+]([O-])O [Nitrate]
approximate change in surviving CFU (log10) (Biolog plate: PM3, Biolog well: A4): 0.665

N[C@@H](CS)C(=O)O [L-Cysteine]
approximate change in surviving CFU (log10) (Biolog plate: PM3, Biolog well: A11): 0.88

NC(=O)C[C@@H](N)C(=O)O [D-Asparagine]
approximate change in surviving CFU (log10) (Biolog plate: PM3, Biolog well: C4): 0.644

NCCO [Ethanolamine]
approximate change in surviving CFU (log10) (Biolog plate: PM3, Biolog well: D9): -0.408

NCCc1c[nH]cn1 [Histamine]
approximate change in surviving CFU (log10) (Biolog plate: PM3, Biolog well: E1): -0.987

CC(O)C(N)=O (racemic) [D,L-Lactamide]
approximate change in surviving CFU (log10) (Biolog plate: PM3, Biolog well: E7): -1.78

N[C@@H]1C(O)O[C@H](CO)[C@@H](O)[C@@H]1O (stereo partly drawn) [D-Mannosamine]
approximate change in surviving CFU (log10) (Biolog plate: PM3, Biolog well: E10): -1.09

CC(=O)N[C@@H]1C(O)O[C@H](CO)[C@@H](O)[C@@H]1O (stereo partly drawn) [N-Acetyl-D-Mannosamine]
approximate change in surviving CFU (log10) (Biolog plate: PM3, Biolog well: F1): 0.15

Nc1ccn([C@@H]2O[C@H](CO)[C@@H](O)[C@H]2O)c(=O)n1 [Cytidine]
approximate change in surviving CFU (log10) (Biolog plate: PM3, Biolog well: F4): 0.386

OC[C@H]1O[C@@H](n2cnc3c(O)nc(O)nc32)[C@H](O)[C@@H]1O [Xanthosine]
approximate change in surviving CFU (log10) (Biolog plate: PM3, Biolog well: G2): 0.751

C[C@H](N)C(=O)N[C@@H](Cc1cnc[nH]1)C(=O)O
approximate change in surviving CFU (log10) (Biolog plate: PM3, Biolog well: H5): -0.258

OC1OC[C@@H](O)[C@@H](O)[C@@H]1O (stereo partly drawn) [D-Arabinose]
approximate change in surviving CFU (log10) (Biolog plate: PM2, Biolog well: B5): 0.408

O=P(O)(O)O[C@H]1O[C@H](CO)[C@@H](O)[C@H](O)[C@H]1O [D-Glucose-1-Phosphate]
approximate change in surviving CFU (log10) (Biolog plate: PM1, Biolog well: E3): 1.4

O=C(O)/C=C/C(=O)O [Fumaric Acid]
approximate change in surviving CFU (log10) (Biolog plate: PM1, Biolog well: F5): 0.88

OC[C@H]1O[C@@H](O[C@@H]2[C@@H](CO)OC(O)(CO)[C@H]2O)[C@H](O)[C@@H](O)[C@H]1O (mixture of isomers) [Lactulose]
approximate change in surviving CFU (log10) (Biolog plate: PM1, Biolog well: D10): 1.05

O=C(O)CC[C@@H](C(=O)O)N1C(=O)c2ccccc2C1=O [N-Phthaloyl-L-Glutamic Acid]
approximate change in surviving CFU (log10) (Biolog plate: PM3, Biolog well: D2): -0.343

CC(=O)N[C@@H](CO)[C@@H](O)[C@H](O)[C@H](O)CO [N-Acetyl-D-Glucosaminitol]
approximate change in surviving CFU (log10) (Biolog plate: PM2, Biolog well: D9): 0.944

C[C@H](N)C(=O)NCC(=O)O
approximate change in surviving CFU (log10) (Biolog plate: PM3, Biolog well: H4): -0.322

NCCc1ccccc1 [B-Phenylethyl-amine]
approximate change in surviving CFU (log10) (Biolog plate: PM3, Biolog well: E2): -0.129

Cc1c[nH]c(=O)[nH]c1=O [Thymine]
approximate change in surviving CFU (log10) (Biolog plate: PM3, Biolog well: F8): -0.58

CC(=O)C(C)O (configuration not stated) [3-Hydroxy-2-Butanone]
approximate change in surviving CFU (log10) (Biolog plate: PM2, Biolog well: H12): -0.15

CC(O)(CC(=O)O)C(=O)O (configuration not stated) [Citramalic Acid]
approximate change in surviving CFU (log10) (Biolog plate: PM2, Biolog well: E4): 0.687

N[C@@H](Cc1c[nH]c2ccccc12)C(=O)O [L-Tryptophan]
approximate change in surviving CFU (log10) (Biolog plate: PM3, Biolog well: B12): -1.05

NCC(O)c1ccc(O)cc1 (racemic) [D,L-Octopamine]
approximate change in surviving CFU (log10) (Biolog plate: PM2, Biolog well: H7): 0.987

CCCC(=O)C(=O)O [a-Keto-Valeric Acid]
approximate change in surviving CFU (log10) (Biolog plate: PM2, Biolog well: E10): -0.966

O=C(O)CC(=O)O [Malonic Acid]
approximate change in surviving CFU (log10) (Biolog plate: PM2, Biolog well: F2): 0.0859

O=c1cc[nH]c(=O)[nH]1 [Uracil]
approximate change in surviving CFU (log10) (Biolog plate: PM3, Biolog well: F10): 1.14

NCC(=O)N[C@@H](CCC(N)=O)C(=O)O
approximate change in surviving CFU (log10) (Biolog plate: PM3, Biolog well: H9): 0.129

OC[C@@]12OC[C@@H](O1)[C@@H](O)[C@@H](O)[C@@H]2O [Sedoheptulosan]
approximate change in surviving CFU (log10) (Biolog plate: PM2, Biolog well: D3): 0.451

C[C@H](N)C(=O)N[C@@H](CC(=O)O)C(=O)O
approximate change in surviving CFU (log10) (Biolog plate: PM3, Biolog well: H1): 0.58

CCN [Ethylamine]
approximate change in surviving CFU (log10) (Biolog plate: PM3, Biolog well: D8): -1.89
